An excerpt weighted towards active compounds, which were near 2.2% of everything screened.
TDP43 rescue: TDP-43 toxicity inhibition in yeast. TDP-43 expressing yeast growth rescue, BacTiter-Glo, 24 h. Potency, µM (series often up to 46.1 µM), inactives show top-dose growth rescue (activation), most hits filed as activators. 1.8% of 410,000 active; further: % of control where 0% means no effect; nearly all actives have a fitted effect of over 50% in size
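In this qHTS, compounds that restore growth of yeast expressing TDP-43 appear as activators. Cells (OD600=0.02, galactose medium, raffinose-pregrown) are incubated with compound 24 hr at 30 deg C and growth is quantified by BacTiter-Glo.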
aSyn rescue: alpha-synuclein toxicity inhibition in yeast; Yeast expressing alpha-synuclein, growth rescue, BacTiter-Glo, 24 h; Potency, µM (top dose mostly 46.1 µM), for inactives: at the top dose growth rescue (activation), most hits filed as activators; 0.14% of 370,000 active; further: % of control where 0% means no effect; nearly all actives have a fitted effect of over 65% in size
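Readout is rescue of growth in alpha-synuclein-expressing yeast, so inhibitors of toxicity appear as activators. Growth after 24 hr at 30 deg C in galactose medium is quantified by luminescence.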
Abeta yeast res: A-beta toxicity reversal in yeast | Potency, µM (doses to about 46.1 µM), actives largely listed as activators | yeast expressing A-beta42, growth rescue, OD600, 48 h; response scale: 0% DMSO, 100% iron-clioquinol control | 0.063% of 410,000 active; further: nearly all actives have a fitted effect of over 55% in size
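Growth rescue measured by 600 nm absorbance after 48 h yeast culture at 30 C with compound. Values normalized between DMSO and an equimolar ferric chloride plus clioquinol control.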
FUS suppressor: FUS proteinopathy suppression in yeast. 0.24% of 390,000 active. Potency, µM (series often up to 76.6 µM), actives largely listed as activators. S. cerevisiae FUS-expressing, growth rescue, OD600, 24 h. AID 1347120;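 further: plate controls were DMSO vehicle for no effect and reference control for full effect; nearly all actives have a fitted effect of over 55% in size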
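Yeast FUS proteinopathy model; galactose-induced FUS (2%), starting OD 0.005. Cpds in dilution series, 24hr, 30C, 99% humidity. Abs 600 nm growth. Pos ctrl CP55940 (top 92uM final); neg ctrl DMSO.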
Mito fusion act: inhibitors of mitochondrial division or activators of mitochondrial fusion; S. cerevisiae fusion-defective mutant growth rescue, CellTiterGlo 48 h; Potency, µM (highest dose often 46.1 µM), without a hit: at the highest dose growth rescue (activation), most hits filed as activators; 0.23% of 320,000 active; further: % of control where 0% means no effect; nearly all actives have a fitted effect of over 45% in size
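S. cerevisiae fusion-defective temperature-sensitive mutants (e.g. fzo1-1, mgm1-5) grown 48 h at 37C in YPEG (ethanol/glycerol non-fermentable) medium with 23 nl compound per well; growth rescue read as CellTiterGlo luminescence.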
The depositor's hits bear a star; i = inactive; u = inconclusive; x = not tested or not shown; [ ] = remark or other dose. The call rests on the fitted dose curve; in most records, active means well fitted curve in the direction sought with a large enough effect; inconclusive means small, poorly fitted or top-dose-only effect, or another doubt; inactive means no such curve, though single readings can be large; an effect the other way counts as inactive or inconclusive. Potency means the concentration at half of the fitted maximal effect.

SMILES	TDP43 rescue	aSyn rescue	Abeta yeast res	FUS suppressor	Mito fusion act
CNC(=S)N1CCN(c2nc(-c3ccc(F)cc3)cs2)CC1	15%	-4%	i	i	-1%
CCCNC(=O)c1noc2c1CCc1cc(OC)ccc1-2	13µM*	0%	i	i	-8%
COCCNC(=O)c1c(N)n(CCC2=CCCCC2)c2nc3ccccc3nc12	u	-52%	i	40µM*	-5%
Cc1ccc(S(=O)(=O)NCCC(=O)Nc2ccc(C)cc2C(=O)c2ccccc2)cc1	22µM*	19%	i	i	25%
Cc1ccc(C)c(NS(=O)(=O)c2ccc(-c3coc(C)n3)cc2)c1	13µM*	4%	i	i	7%
CCCCCn1c(=O)c2ccccc2n2c(CCl)nnc12	16µM*	5%	i	i	-6%
Cc1cc2n(n1)C(c1sccc1C)Nc1ccccc1-2 (stereo not given)	18µM*	-2%	i	i	13%
CCN1C(C(=O)c2ccccc2)=C(OC(=O)c2ccc(OC)cc2)c2ccccc2S1(=O)=O	10%	x	i	i	x
CN=C1NN=C(c2cc(C)n(-c3c(C)n(C)n(-c4ccccc4)c3=O)c2C)CS1	-14%[0.397 µM]	0%	i	u	32µM*
Nc1cc(-c2ccc(Br)cc2)nn1Cc1ccccc1	20µM*	-1%	u	i	11%
Cc1ccc(C(=O)Nc2ccc3oc(-c4ccccc4C)nc3c2)cc1	u	x	i	i	x
COc1ccc(NC(=O)CCc2c(C)nc3c(-c4ccc(F)cc4)c(C)nn3c2C)c(OC)c1	10%	x	i	i	x
COc1ccccc1-c1noc(-c2ccc(NCC3CCCO3)c([N+](=O)[O-])c2)n1 (stereo not given)	3%	x	i	i	x
CC(CCc1ccccc1)NC(=O)Cn1c(=O)nc(-c2ccccc2)c2cc(Cl)ccc21 (stereo not given)	17%	x	i	i	x
COc1cc(N(C)C)c(OC)cc1/C=C/c1ccnc2ccccc12	x	-15%	x	x	x
CCCCCN1CCCCC(NC(=O)c2ccc(F)cc2)C1=O (stereo not given)	x	x	x	i	x
COC(=O)C(C(=O)OC)[C@H]1C=C[C@@H](C(=O)NS(=O)(=O)c2ccc(C)cc2)N(C(C)=O)C1	x	x	x	i	x
CCOc1cc(CNC(=O)c2ccc3c(c2)N(C)C(=O)C2CCCCN32)cc(OCC)c1OCC (stereo not given)	21%	x	i	u	x
CSc1nc(C)c(Oc2ccccc2)c(=O)n1C	13%	-3%	i	i	5%
Cc1ccccc1C1CCC2(CCC(=O)N2CC[C@@H](O)c2ccccc2)CC1 (stereo not given in full)	x	x	x	i	x
CCS(=O)(=O)n1nc(-c2ccc(Cl)cc2)nc1SC	16µM*	0%	i	i	-6%
Cc1nn(-c2ccccn2)c2c1-c1nc(N)sc1CC2	x	13µM*	x	x	x
CC1(C)N=C(SCC(=O)Nc2ccc(Cl)cc2)C(c2ccc(Cl)cc2)=N1	35µM*	-10%	i	i	0%
COc1cc(Nc2nc(SCc3ccccc3Cl)nc3ccccc23)cc(OC)c1	20µM*	x	i	u	x
CN(C)c1ccc(N=Nc2ccc(/C=C/c3ccnc4ccccc34)cc2)cc1	x	26%	x	x	x
SMILES	TDP43 rescue	aSyn rescue	Abeta yeast res	FUS suppressor	Mito fusion act
CCN(CC)c1nc(N)c2c(N)n(-c3ccccc3C)c(=S)c(C#N)c2c1C#N	13%	0%	i	28µM*	u
O=[N+]([O-])c1ccc2c(c1)C=C/C2=C\c1ccccc1	x	3%	x	x	x
Cc1cccc(OCCCCn2c(C3CC(=O)N(c4ccccc4Cl)C3)nc3ccccc32)c1 (stereo not given)	13%	x	i	i	x
O=C(COC(=O)c1ccc2ncsc2c1)NCc1cccc(Cl)c1	28µM*	8%	i	i	16%
C[n+]1ccc(/C=C/c2ccc(C=S)cc2)c2ccccc21	x	-8%	x	x	x
Cc1ccc(C(=O)NCC(c2cccnc2)N2CCc3ccccc3C2)cc1C (stereo not given)	15%	x	i	i	x
COc1ccc([C@H]2CC(=O)C=C(c3cc(C)ccc3F)C2)cc1	20µM*	u	u	u	u
CCCn1nc(C(=O)N2CCN(S(=O)(=O)c3ccc(C)c(C)c3)CC2)c2ccccc2c1=O	35µM*	-40%	i	u	16%

Screening results as filed in PubChem.
